From PubChem
NR3A LBD binder = modulates the human NR3A ligand-binding domain | Tm shift relative to glycine control, % at 25 µM | NR3A LBD differential scanning fluorimetry, Tm shift; 0% = protein alone, 100% = glycine-bound protein | hit rate 2.5% among 340,000;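 active means melting temperature shift of at least 10% of the positive control shift, at one fixed dose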
Beta apoptosis = beta cell apoptosis inhibition; AID 435005; hit rate 0.8% among 300,000; INS-1E cytokine-induced death, ATP luminescence, 48 h; percent of positive-control rescue, neutral wells zero; protection from apoptosis, % (no concentration beside the values);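 active means Every replicate reaches about 75%, or at least half do and their mean reaches it too, limit read from the data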;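 further: 0% = cytokine-treated negative control wells and 100% = positive control rescue; higher means more ATP so stronger rescue from cytokine killing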
CSC inhib = blocks cancer stem cells | cancer stem cell-like cells viability, luminescence | hit rate 1.1% among 300,000 | inhibition, % at 7.5 µM; in the data active means inhibition above about 75%; tested in HMLE shEcad cells
MPTP block = permeability transition pore inhibition; inhibition, % at 10 µM; hit rate 1.4% among 360,000; isolated mouse mitochondria, Ca2+ swelling absorbance, 30 min;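 active means inhibition of 50% or more, scaled per plate between neutral and stimulator controls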;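 further: 0% = DMSO wells given calcium and 100% = 1 mM EGTA wells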
Mdm2 MdmX PPI = human Mdm2/MdmX binding inhibition; inhibition, % at 8 µM; hit rate 3% among 330,000; SaOS-2 split-luciferase Mdm2/MdmX complementation, luminescence; O15151+Q00987; AID 485346;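 active means inhibition of at least 50% at 8 µM in the primary screen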
Target sequence (O15151 whole entry, looked up): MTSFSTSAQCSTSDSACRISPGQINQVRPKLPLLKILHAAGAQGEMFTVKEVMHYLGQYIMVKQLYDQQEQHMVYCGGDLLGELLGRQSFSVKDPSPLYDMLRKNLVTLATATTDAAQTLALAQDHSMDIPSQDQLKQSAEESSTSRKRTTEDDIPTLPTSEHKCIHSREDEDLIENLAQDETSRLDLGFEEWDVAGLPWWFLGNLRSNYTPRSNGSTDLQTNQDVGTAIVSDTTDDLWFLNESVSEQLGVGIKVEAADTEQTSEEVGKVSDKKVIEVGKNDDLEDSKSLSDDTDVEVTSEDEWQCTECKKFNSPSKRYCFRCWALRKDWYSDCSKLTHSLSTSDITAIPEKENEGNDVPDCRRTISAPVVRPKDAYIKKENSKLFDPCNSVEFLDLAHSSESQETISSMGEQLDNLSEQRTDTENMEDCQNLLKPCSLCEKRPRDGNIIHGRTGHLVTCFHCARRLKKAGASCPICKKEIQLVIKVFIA
Target sequence (Q00987 whole entry, looked up): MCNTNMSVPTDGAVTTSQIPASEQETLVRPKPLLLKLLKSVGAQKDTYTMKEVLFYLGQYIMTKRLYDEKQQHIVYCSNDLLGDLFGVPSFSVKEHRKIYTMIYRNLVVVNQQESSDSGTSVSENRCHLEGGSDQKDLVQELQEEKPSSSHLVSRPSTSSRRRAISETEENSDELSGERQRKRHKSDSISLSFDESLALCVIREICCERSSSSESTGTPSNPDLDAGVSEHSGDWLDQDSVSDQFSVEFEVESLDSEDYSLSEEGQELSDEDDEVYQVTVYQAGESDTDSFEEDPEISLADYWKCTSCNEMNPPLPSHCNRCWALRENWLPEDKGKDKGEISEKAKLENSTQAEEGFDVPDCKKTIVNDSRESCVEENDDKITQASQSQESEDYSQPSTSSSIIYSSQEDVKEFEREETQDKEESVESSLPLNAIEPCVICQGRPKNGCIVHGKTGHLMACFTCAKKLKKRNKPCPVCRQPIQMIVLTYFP
SKKanGAS inh = SKKanGAS growth inhibition. S. pyogenes SKKanGAS, kanamycin growth, BacTiter-Glo, 6 h. inhibition, % at 7.5 µM. hit rate 1.3% among 300,000. AID 1662;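 active means mean replicate score, as percent of positive control median, at least 50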;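 further: strain carries kanamycin resistance gene driven by streptokinase promoter and grows in 40 µg/ml kanamycin; loss of luminescence reflects streptokinase promoter inhibition or plain growth inhibition; 0% = median of DMSO wells and 100% = positive control at its reference dose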
Rh123 counter = mitochondrial membrane potential, counter-screen; shares compounds with MPTP block; AID 624504; hit rate 78% among 5,000; isolated mitochondria, Rhodamine 123 fluorescence; inhibition, % at 10 µM; in the data active means inhibition above about 22%;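 further: 0% = DMSO vehicle and 100% = positive control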
MPTP abs DR = MPTP inhibition, dose response swelling confirmation | isolated mitochondria swelling, absorbance | hit rate 58% among 780 | IC50, µM | shares compounds with MPTP block; in the data active means IC50 below about 20 µM
MPTP counter DR = MPTP inhibitor counter-screen activity, dose response; IC50, µM; AID 651564; shares compounds with MPTP block; hit rate 49% among 780; isolated mitochondria counterscreen, fluorescence read-out; in the data active means IC50 below about 80 µM
* = called active by the depositor; i = inactive; nt = not tested or not shown; ! = not active in a repeat. This is a sample that favours compounds with a hit; in the whole collection about 6.9% have one here.

SMILES | NR3A LBD binder | Beta apoptosis | CSC inhib | MPTP block | Mdm2 MdmX PPI | SKKanGAS inh | Rh123 counter | others
COc1ccc(-c2csc(NC(=O)CN3C(=O)CCC3=O)n2)cc1 | -1.4 | -0.6 | -5.0 | -1.8 | 5.3 | -0.4 | nt
O=C(NCCc1ccccc1)Nc1cccc(Cl)c1 | 20.0* | 2.4 | -4.9 | 97.2* | -14.2 | 0.7 | 87.9*
COc1ccc(NC(=O)CCC(=O)NCc2ccco2)c([N+](=O)[O-])c1 | 0.5 | -1.4 | -5.2 | -0.4 | -16.0 | -1.3 | nt
O=C(CN1C(=O)S/C(=C\c2ccccc2)C1=O)NNC(=O)c1ccccc1O | -6.5 | -2.1 | 14.8 | -4.2 | -11.2 | -6.3 | nt
CCCCCc1nc2sc3c(c2c(=O)n1NC(=O)c1ccc([N+](=O)[O-])cc1)CC(C)(C)OC3 | 11.8* | -7.1 | nt | 89.6* | 29.0 | -1.1 | 75.7*
FC(F)(F)c1cccc(NC(=S)NCc2ccccc2)c1 | 2.8 | -0.9 | 6.9 | 105.8* | 30.3 | 28.5 | 114.5*
COc1ccccc1C(=O)COC(=O)CN1C(=O)NC2(CCCC2)C1=O | 1.0 | -1.0 | -9.5 | -3.2 | 23.6 | 1.2 | nt
CC(C)(C)CC(C)(C)SSc1n[nH]c(=S)s1 | 0.5 | nt | nt | 51.0* | nt | nt | 36.7*
O=C(NCc1ccc2c(c1)CCO2)Nc1cccc(C(F)(F)F)c1 | 1.5 | 2.5 | 16.5 | 66.9* | 15.2 | 2.9 | 82.6*
CC1CN(C(=O)CCC(=O)NCc2ccccn2)c2ccccc2O1 (centres undefined) | -2.0 | -3.2 | -7.3 | 0.4 | 24.7 | 0.2 | nt
O=C(CN(Cc1ccccc1Cl)C(=O)c1csnn1)NC1CCCC1 | -2.1 | 12.9 | -2.1 | 0.0 | 14.9 | 14.1 | nt
CC(C)c1ccc(NC(=S)Nc2ccc3cn[nH]c3c2)cc1 | 3.6 | -0.9 | 52.2 | 5.1 | 8.0 | -3.2 | nt
CCOC(=O)N1CCC(N(C(=O)Nc2ccc(Cl)c(Cl)c2)C(C)CC)CC1 (centres undefined) | -2.1 | 3.1 | 14.7 | 79.6* | 23.4 | -8.5 | 94.7*
Cc1ccc(OCc2cc(C(=O)NC(C)Cc3cccc(C)n3)no2)cn1 (centres undefined) | 3.4 | 1.1 | -8.7 | 0.8 | 9.3 | 16.2 | nt
Cc1cn([C@H]2C[C@H](O)[C@@H](CNCC3=Cc4cc(O)ccc4OC3)O2)c(=O)[nH]c1=O | nt | nt | nt | -1.5 | nt | nt | nt
Cc1ccc(-c2noc(CCC(=O)NC3CCN(Cc4ccccc4)CC3)n2)cc1 | -0.8 | nt | nt | 72.1* | nt | -4.3 | 4.7 | MPTP abs DR=i;MPTP counter DR=34.2*
Cc1ccc(N2CC(C(=O)Nc3ncc([N+](=O)[O-])s3)CC2=O)cc1 (centres undefined) | -8.3 | 8.3 | -2.7 | 6.8 | 3.9 | 19.9 | nt
COCC(C)n1c(SCC(=O)NC(=O)NC2CCCC2)nc2ccccc2c1=O (centres undefined) | 1.8 | -10.5 | nt | -0.3 | 8.9 | nt | nt
O=[N+]([O-])c1cc(-n2cnnn2)ccc1N1CCC(Cc2ccccc2)CC1 | -0.8 | 17.6 | 51.8 | 75.3* | 18.2 | 23.5 | 57.0*
C[C@@H](NC(=O)[C@@H]1CCCN1C(=O)[C@@H]1CCCN1C(=O)c1cccc2ccccc12)c1ccccc1 | nt | nt | nt | -0.2 | nt | nt | nt
C=C(C)COc1ccc2c(C)c(CC(=O)OC)c(=O)oc2c1C | 6.8 | 11.6 | -9.1 | 75.1* | -48.7 | nt | 58.9*
O=C(c1cc(COc2cccc3cnccc23)on1)N1CCCC(CCCO)C1 (centres undefined) | -0.8 | 117.0* | 10.5 | 91.3* | 37.3 | -4.9 | 83.1*
O=S(=O)(c1ccccc1)N1CCN(c2cc(-c3ccccc3)nc3ncnn23)CC1 | 0.0 | 29.4 | nt | 82.0* | -15.2 | 6.7 | 78.4*
O=C(Nc1ccccc1)Nc1ncc([N+](=O)[O-])s1 | 7.8 | nt | nt | 87.6* | -26.0 | -10.7 | 81.9*
Cc1cc(NC(=O)COC(=O)C2CC(=O)N(c3cccc(Cl)c3)C2)no1 (centres undefined) | 0.2 | -1.7 | -3.8 | 5.4 | -8.1 | -10.5 | nt
SMILES | NR3A LBD binder | Beta apoptosis | CSC inhib | MPTP block | Mdm2 MdmX PPI | SKKanGAS inh | Rh123 counter | others
CC(=O)NS(=O)(=O)c1ccc(NS(=O)(=O)c2ccccc2[N+](=O)[O-])cc1 | -2.5 | -4.6 | -8.1 | 0.3 | -19.3 | 3.9 | nt
Cc1cc(C)nc(N2N=C(C(F)(F)F)CC2=O)n1 | 0.2 | -1.9 | -6.0 | 5.7 | 1.3 | 14.6 | nt
OCCN1CCN(C(=S)Nc2cccc(C(F)(F)F)c2)CC1 | -0.5 | -1.2 | 0.4 | 94.4*! | -8.0 | -3.4 | 82.1*
CCc1nc2c(OCc3ccc(C#N)cc3)cccn2c1N(C)C(=O)C(C)C | nt | nt | nt | 0.4 | nt | nt | nt
Cc1ccc(NC(=O)c2ccc3c(SCC(=O)O)c4c(nc3c2)CCCC4)c(Br)c1 | -1.6 | -4.7 | 5.9 | -1.7 | 6.4 | -5.4 | nt
Cc1cc(C(=O)CSc2nnc(-c3cccs3)o2)c(C)n1-c1ccccc1 | -2.6 | -6.4 | 66.2 | 51.5* | 29.8 | 16.6 | 45.4*
O=C(N/N=C/c1ccccc1F)C(=O)N1CCCCCC1 | -0.8 | -7.9 | nt | -0.3 | -6.6 | -15.1 | nt
Cc1sc(NC(=O)CN2CCCC2)nc1-c1ccc2c(c1)CCN2C(=O)c1cccc(F)c1 | -2.2 | nt | -1.7 | 58.7* | 38.3 | 22.7 | -15.1 | MPTP abs DR=i;MPTP counter DR=35*
Cc1c(OCC(=O)OC(C)(C)C)ccc2c3c(c(=O)oc12)CCC3 | 1.0 | -0.7 | 44.6 | 62.2* | 14.6 | 7.0 | 56.1*
CCOC(=O)CC(=O)CSc1ncnc2c1nnn2-c1ccccc1 | 0.5 | nt | 13.8 | 0.6 | 6.5 | 3.0 | nt
CC1(C)CC(NC(=O)Cc2ccccc2)CC(C)(C)N1 | -2.9 | -1.2 | -17.4 | 0.5 | 18.8 | -6.2 | nt
COc1ccc(COC(=O)CCS(=O)(=O)c2ccc(C)cc2)cc1F | 2.2 | -0.7 | nt | 0.0 | 21.0 | 4.5 | nt
O=C(Nc1ccc(Br)cc1)Nc1ccccc1F | 5.4 | 7.6 | 16.1 | 80.5* | -225.7 | -23.3 | 90.2*
CC1(C)Cc2c(cnn2-c2ccccc2)C(=O)/C1=N\NC(=O)c1ccncc1 | 0.1 | -0.5 | 9.6 | 0.1 | 18.8 | 7.0 | nt
O=C1CCCN2N=C(SCC(=O)Nc3cccc(C(F)(F)F)c3)SC2=N1 | -2.4 | -0.9 | nt | 73.8* | 15.1 | 2.5 | 73.8*
Cc1ccc(S(=O)(=O)N2CCOCC2)cc1NC(=O)Nc1ccc([N+](=O)[O-])cc1 | -3.5 | 2.2 | 23.1 | 99.5* | 32.9 | nt | 98.8*
CCCCNC(=S)N/N=C/c1cccc(OCC)c1O | 1.1 | 29.8 | -5.9 | 1.8 | 1.3 | -10.7 | nt
N#CCc1ccc(NS(=O)(=O)c2ccc(C3CCCCC3)cc2)cc1 | -3.7 | 36.7 | 29.1 | 82.0* | nt | 29.8 | 95.5*
